Experiment [1] can be described thus: Validation screen for small molecules that induce DNA re-replication in SW480 colon adenocarcinoma cells (AID 504364). Further: potency means the concentration at half of the fitted maximal effect. In outline: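 250 cells/well; compound pinned in; 48 hr, 37 C, 5% CO2; Hoechst added, 40 min; nuclear fluorescence imaged, 405 ex / 500-530 em; re-replication scored as increase in high-intensity nuclei.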
The target in experiment [2] is Peptidyl-prolyl cis-trans isomerase NIMA-interacting 1 (Homo sapiens) (UniProt Q13526). Put plainly: qHTS Validation Assay to Find Inhibitors of Pin1 (AID 504536; active means well fitted inhibition curve with a large enough effect in the polarisation, with a control signal flat, not every such curve was filed as active; the % refers to the polarisation; further: potency means the concentration at half of the fitted maximal effect). The method, boiled down: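 Fluorescence polarization competition: compounds (titration) displace HiFluor-488-labeled Pin1-1b peptide from Pin1 (0.3 uM final) in pH 7.5 HEPES buffer with DTT, 10 min at room temperature; %Activity normalized to no-enzyme wells, curves fitted.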
Background: qHTS replaces the single test concentration by a dilution series.

The target in experiment [3] is phosphoglycerate mutase (Leishmania major) (UniProt Q4Q090). Nature of the experiment: qHTS Validation Assay to Find Inhibitors of Phosphoglycerate Mutase (AID 504548). Further: series mostly up to about 58 µM; on the % scale 0 is the no-effect control and ±100 the full control effect. The following applies: Potency: inhibition qHTS. In outline: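 Lm PGAM 1.25nM final; 100 mM TEA pH 7.6, 5 mM MgCl2, 0.01% Tween-20; 45 min RT; Kinase-GloPlus, 10 min; end-point luminescence. Enzyme-free wells as negative controls.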

A short description of experiment [4]: Inducers of the Endoplasmic Reticulum Stress Response (ERSR) in human glioma: Validation (AID 504836). Further: 0% is about no effect. In outline: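 Stably transfected U87-MG human glioma cells carrying a GRP78-based luminescent sensor were seeded at 1000 cells/well, pin-dosed with compounds and incubated 16 h. Luciferase reagent was then added, and end-point luminescence was read after 10 min at room temperature.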

The target in experiment [5] is Ubiquitin carboxyl-terminal hydrolase 1 (Homo sapiens) (UniProt O94782). Put plainly: Inhibitors of USP1/UAF1: Pilot qHTS (AID 504865). Further: nearly all actives have a fitted effect of over 35% in size. Further: potency means the concentration at half of the fitted maximal effect. In outline:
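In 50mM HEPES pH 7.8 containing 0.5mM EDTA, 1mM TCEP, 0.1 mg/ml BSA and 0.01% Tween-20, 1nM USP1/UAF1 is exposed to compound for 15 min, then Ub-Rho (150nM final) is added and fluorescence is read over time.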

A short description of experiment [6]: qHTS for Inhibitors of ATXN expression: Validation of Cytotoxic Assay (AID 588349). Further: on the % scale 0 is the no-effect control and ±100 the full control effect. In outline:
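Read-out: ATP-based luminescence (CellTiter Glo) reflecting viability of HEK293 cells after 72 hr incubation at 37 degrees C with a concentration series of each compound.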

Experiment [7] is described as follows: qHTS for Inhibitors of ATXN expression: Validation (AID 588378). Further: series mostly up to about 57 µM; on the % scale 0 is the no-effect control and ±100 the full control effect; nearly all actives have a fitted effect of over 75% in size. The method, boiled down:
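Compounds were pinned onto attached HEK293 cells carrying an ATXN2-firefly luciferase construct and incubated 24 hrs at 37 degrees C. Each well then received a fluorescent viability reagent followed by luciferase substrate for end-point luminescence.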

For experiment [8], the target named is Phosphoglycerate kinase, glycosomal (Trypanosoma brucei brucei) (UniProt P07378). Nature of the experiment: qHTS Validation Assay to Find Inhibitors of Phosphoglycerate Kinase (AID 504547).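 Further: control wells lack PGK and mark full inhibition.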 In outline:
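Substrate/PGK mix plus compound; reaction started with GAPDH (100nM final) to form 1,3-BPG; 60 min RT; Kinase-Glo Plus 10 min; luminescence. TEA 100mM pH 7.6, MgCl2 5mM, Tween-20 0.01%.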

Experiment [9] concerns the target Estrogen receptor (Homo sapiens) (UniProt P03372). Put plainly: qHTS assay for small molecule antagonists of estrogen receptor alpha signaling (AID 588513; active means well fitted curve in the direction sought with a large enough effect in the signal ratio, with a control signal flat, not every such curve was filed as active; the % refers to the signal ratio; further: on the % scale 0 is the no-effect control and ±100 the full control effect). In outline:
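Fluorescence from CCF4 substrate after 2 h at room temperature gave reporter activity; cells had been exposed to compound and 0.5nM 17-beta-estradiol for 18 h at 37 C. Hill-equation fitting yielded IC50 and maximal response.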

Experiment [10] has the same target. Put plainly: qHTS assay for small molecule agonists of estrogen receptor alpha signaling (AID 588514; calls by dose curve;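 further: 0% = vehicle only and 100% = reference agonist; nearly all actives have a fitted effect of over 70% in size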). The method, boiled down:
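Cells were plated at 5000/well, incubated 4 hrs at 37 C, dosed with compound titration series, incubated 18 hrs at 37 C, loaded with CCF4 dye for 2 hrs at RT, then fluorescence was read.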

Experiment [11] concerns the target Bile acid receptor (Homo sapiens) (UniProt Q96RI1). Nature of the experiment: qHTS assay for small molecule agonists of farnesoid X receptor signaling (AID 588527; calls by dose curve;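 further: series mostly up to about 77 µM; 0% = vehicle basal and 100% = reference agonist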). The following applies: HEK293T FXR-UAS-bla, beta-lactamase ratio, 16 h; hits give high values. In outline: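 FXR-UAS-bla HEK293T, 10% dialyzed FBS; cpds up to 92 uM titration, 16 h 37 C; CCF4 dye 2 h RT; fluorescence. Normalized to chenodeoxycholic acid 100 uM (100%) and DMSO (0%); Hill fit gives EC50, efficacy.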

Experiment [12] deals with Glucocorticoid receptor (Homo sapiens) (UniProt P04150). Nature of the experiment: qHTS assay for small molecule agonists of glucocorticoid receptor signaling (AID 588532; active means well fitted curve in the direction sought with a large enough effect in the signal ratio, with a control signal flat; the % refers to the signal ratio;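 further: 100% = dexamethasone at 0.1 µM and 0% = DMSO only wells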). The following applies: HeLa MMTV-bla, beta-lactamase ratio, agonist, 18 h; hits give high values; percent of dexamethasone control, DMSO zero. The method, boiled down: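 Titration series, up to 92 uM, applied to GRE-bla HeLa cells for 18 h at 37 C. Detection by CCF4 FRET substrate after 2 h at RT.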

Experiment [13] deals with Peroxisome proliferator-activated receptor delta (Homo sapiens) (UniProt Q03181). Nature of the experiment: qHTS assay for small molecule agonists of peroxisome proliferator-activated receptor delta signaling (AID 588534; calls by dose curve;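 further: 0% = DMSO basal wells and 100% = positive control agonist at 10 µM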). The method, boiled down: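 Fluorescence from CCF4 substrate cleavage by beta-lactamase reporter, read 2 hrs at RT, measured agonist activity. Compounds were tested with 18 hrs exposure at 37 C. Concentration-response data fitted to Hill equation.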

Experiment [14] deals with Peroxisome proliferator-activated receptor gamma (Homo sapiens) (UniProt P37231). Put plainly: qHTS assay for small molecule agonists of peroxisome proliferator-activated receptor gamma signaling (AID 588536; active means well fitted curve in the direction sought with a large enough effect in the signal ratio, with a control signal flat, not every such curve was filed as active; the % refers to the signal ratio;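 further: 0% = DMSO basal wells and 100% = rosiglitazone at 2 µM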). In outline: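 PPAR-gamma-UAS-bla HEK293 cells in medium with 1% charcoal/dextran-treated FBS were exposed to compounds for 16 h at 37 C. Beta-lactamase activity was read with CCF4 substrate (405 nm excitation, 460/530 nm emission).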

Experiment [15] deals with DNA dC->dU-editing enzyme APOBEC-3G (Homo sapiens) (UniProt Q9HC16). Nature of the experiment: qHTS for inhibitors of Vif-A3G interactions: Validation (AID 588379). Further: 0% is about no effect. The method, boiled down: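 HeLa cells stably expressing Vif and A3G-eYFP, 700 cells/well, incubated overnight at 37 deg C, then exposed to compound overnight at 37 deg C. Inhibition of Vif-mediated degradation read as increased yellow fluorescence (Ex 488/Em 500-530) by laser-scanning cytometry.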

Values without a mark were called inactive. Results filed as inconclusive are left out. Calls of active or inactive are those of the source. Unless noted, the call rests on the fitted dose curve; in most records, active means well fitted curve in the direction sought with a large enough effect; inconclusive means small, poorly fitted or top-dose-only effect, or another doubt; inactive means no such curve, though single readings can be large; an effect the other way counts as inactive or inconclusive.

Chain of DNA dC->dU-editing enzyme APOBEC-3G (Homo sapiens) (Q9HC16 whole entry, looked up): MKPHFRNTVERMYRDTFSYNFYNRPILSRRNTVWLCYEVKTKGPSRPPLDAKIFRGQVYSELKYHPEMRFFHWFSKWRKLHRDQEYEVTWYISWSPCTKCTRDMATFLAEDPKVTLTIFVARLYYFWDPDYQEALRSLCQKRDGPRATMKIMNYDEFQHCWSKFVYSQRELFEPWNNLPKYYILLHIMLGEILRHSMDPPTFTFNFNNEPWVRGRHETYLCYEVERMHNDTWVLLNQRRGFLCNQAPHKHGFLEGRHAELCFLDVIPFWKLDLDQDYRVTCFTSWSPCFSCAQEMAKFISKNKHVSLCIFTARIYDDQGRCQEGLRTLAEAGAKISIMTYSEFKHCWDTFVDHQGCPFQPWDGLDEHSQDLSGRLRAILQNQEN
Chain of Ubiquitin carboxyl-terminal hydrolase 1 (Homo sapiens) (O94782 whole entry, looked up): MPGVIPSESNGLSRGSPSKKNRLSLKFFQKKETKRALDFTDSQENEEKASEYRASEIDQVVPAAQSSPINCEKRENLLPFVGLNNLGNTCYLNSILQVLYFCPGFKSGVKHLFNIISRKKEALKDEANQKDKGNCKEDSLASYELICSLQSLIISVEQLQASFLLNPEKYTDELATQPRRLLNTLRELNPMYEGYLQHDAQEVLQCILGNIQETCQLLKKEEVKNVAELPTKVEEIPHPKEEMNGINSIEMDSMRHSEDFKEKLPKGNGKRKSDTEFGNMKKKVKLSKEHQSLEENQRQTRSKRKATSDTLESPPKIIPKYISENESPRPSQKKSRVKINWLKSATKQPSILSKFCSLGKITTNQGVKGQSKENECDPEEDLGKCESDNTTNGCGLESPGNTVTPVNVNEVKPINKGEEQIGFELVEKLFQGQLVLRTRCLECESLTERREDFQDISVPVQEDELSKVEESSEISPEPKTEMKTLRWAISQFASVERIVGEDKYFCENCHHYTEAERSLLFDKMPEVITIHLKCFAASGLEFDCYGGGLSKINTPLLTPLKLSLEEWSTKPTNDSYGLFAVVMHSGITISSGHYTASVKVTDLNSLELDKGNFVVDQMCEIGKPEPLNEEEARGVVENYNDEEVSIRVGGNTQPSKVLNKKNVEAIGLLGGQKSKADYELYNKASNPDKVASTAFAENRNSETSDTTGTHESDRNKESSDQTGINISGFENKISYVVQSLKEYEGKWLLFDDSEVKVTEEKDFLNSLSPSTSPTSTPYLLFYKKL
Chain of Peptidyl-prolyl cis-trans isomerase NIMA-interacting 1 (Homo sapiens) (Q13526 whole entry, looked up): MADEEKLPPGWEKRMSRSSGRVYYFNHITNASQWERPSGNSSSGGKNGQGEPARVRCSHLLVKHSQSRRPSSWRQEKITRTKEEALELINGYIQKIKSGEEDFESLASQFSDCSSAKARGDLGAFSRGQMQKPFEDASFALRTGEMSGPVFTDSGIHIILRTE
Chain of phosphoglycerate mutase (Leishmania major) (Q4Q090 1-553): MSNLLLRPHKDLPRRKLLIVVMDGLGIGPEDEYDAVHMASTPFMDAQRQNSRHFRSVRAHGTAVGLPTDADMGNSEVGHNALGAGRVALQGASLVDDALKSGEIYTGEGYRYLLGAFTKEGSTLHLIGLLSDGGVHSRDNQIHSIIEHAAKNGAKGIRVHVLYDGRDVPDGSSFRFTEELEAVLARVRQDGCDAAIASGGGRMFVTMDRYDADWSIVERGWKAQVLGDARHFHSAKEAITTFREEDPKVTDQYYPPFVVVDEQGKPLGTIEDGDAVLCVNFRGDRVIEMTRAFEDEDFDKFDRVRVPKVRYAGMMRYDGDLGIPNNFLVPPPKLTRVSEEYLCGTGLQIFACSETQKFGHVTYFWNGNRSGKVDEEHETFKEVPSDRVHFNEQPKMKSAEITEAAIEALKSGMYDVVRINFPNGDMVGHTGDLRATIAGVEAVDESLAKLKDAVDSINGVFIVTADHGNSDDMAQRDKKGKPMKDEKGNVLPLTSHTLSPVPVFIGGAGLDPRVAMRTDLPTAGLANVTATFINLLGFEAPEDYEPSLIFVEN
Chain of Phosphoglycerate kinase, glycosomal (Trypanosoma brucei brucei) (P07378 whole entry, looked up): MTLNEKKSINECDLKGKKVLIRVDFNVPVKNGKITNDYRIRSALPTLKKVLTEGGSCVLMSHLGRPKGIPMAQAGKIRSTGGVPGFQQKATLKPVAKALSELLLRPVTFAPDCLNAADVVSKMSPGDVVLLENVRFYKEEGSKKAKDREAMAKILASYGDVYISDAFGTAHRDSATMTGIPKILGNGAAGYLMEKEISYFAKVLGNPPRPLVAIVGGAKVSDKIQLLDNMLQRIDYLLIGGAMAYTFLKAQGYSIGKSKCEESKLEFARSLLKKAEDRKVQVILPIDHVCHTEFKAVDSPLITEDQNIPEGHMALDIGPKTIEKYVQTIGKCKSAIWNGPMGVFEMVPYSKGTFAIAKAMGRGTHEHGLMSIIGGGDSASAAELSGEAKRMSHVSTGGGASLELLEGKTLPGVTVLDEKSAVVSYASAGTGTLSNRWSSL
Chain of Estrogen receptor (Homo sapiens) (P03372 whole entry, looked up): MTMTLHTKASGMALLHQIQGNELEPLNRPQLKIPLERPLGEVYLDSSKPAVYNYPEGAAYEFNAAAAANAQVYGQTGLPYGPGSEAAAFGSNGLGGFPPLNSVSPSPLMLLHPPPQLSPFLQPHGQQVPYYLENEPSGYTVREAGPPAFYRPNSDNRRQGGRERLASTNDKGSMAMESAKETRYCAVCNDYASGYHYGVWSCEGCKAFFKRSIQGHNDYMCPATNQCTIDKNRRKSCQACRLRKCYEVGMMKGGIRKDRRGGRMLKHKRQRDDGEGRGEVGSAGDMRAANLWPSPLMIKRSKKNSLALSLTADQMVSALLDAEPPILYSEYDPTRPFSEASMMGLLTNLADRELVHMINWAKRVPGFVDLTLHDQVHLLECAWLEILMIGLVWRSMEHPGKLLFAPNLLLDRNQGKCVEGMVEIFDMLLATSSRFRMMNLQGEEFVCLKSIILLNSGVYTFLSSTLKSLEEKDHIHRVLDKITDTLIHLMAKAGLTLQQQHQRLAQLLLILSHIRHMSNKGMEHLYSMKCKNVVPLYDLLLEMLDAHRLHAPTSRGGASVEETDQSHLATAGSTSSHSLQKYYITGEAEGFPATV
Chain of Peroxisome proliferator-activated receptor delta (Homo sapiens) (Q03181 whole entry, looked up): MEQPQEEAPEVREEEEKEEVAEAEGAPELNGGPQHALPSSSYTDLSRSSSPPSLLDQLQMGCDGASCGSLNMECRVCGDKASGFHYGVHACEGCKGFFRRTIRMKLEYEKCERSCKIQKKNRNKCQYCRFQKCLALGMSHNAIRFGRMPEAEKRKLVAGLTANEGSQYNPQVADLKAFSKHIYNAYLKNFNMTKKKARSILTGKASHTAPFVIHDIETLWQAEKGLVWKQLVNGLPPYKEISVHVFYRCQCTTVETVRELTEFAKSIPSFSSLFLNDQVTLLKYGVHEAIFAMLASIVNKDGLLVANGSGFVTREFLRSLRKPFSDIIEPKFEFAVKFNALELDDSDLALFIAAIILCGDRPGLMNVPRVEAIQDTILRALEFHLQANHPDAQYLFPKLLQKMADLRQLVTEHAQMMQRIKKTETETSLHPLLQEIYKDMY
Chain of Peroxisome proliferator-activated receptor gamma (Homo sapiens) (P37231 whole entry, looked up): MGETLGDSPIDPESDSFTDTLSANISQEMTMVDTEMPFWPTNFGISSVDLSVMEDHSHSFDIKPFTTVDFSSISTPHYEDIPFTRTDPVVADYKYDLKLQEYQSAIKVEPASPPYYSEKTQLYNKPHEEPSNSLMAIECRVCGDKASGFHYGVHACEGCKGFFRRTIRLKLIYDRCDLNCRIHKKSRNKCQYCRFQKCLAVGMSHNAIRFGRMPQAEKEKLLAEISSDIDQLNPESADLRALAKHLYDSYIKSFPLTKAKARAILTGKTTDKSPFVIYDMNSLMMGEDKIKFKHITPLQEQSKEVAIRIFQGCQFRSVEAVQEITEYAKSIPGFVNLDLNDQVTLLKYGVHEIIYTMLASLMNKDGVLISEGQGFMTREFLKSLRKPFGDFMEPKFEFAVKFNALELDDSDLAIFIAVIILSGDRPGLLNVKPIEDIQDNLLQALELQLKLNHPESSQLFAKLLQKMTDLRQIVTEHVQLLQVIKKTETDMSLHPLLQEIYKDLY
Chain of Glucocorticoid receptor (Homo sapiens) (P04150 whole entry, looked up): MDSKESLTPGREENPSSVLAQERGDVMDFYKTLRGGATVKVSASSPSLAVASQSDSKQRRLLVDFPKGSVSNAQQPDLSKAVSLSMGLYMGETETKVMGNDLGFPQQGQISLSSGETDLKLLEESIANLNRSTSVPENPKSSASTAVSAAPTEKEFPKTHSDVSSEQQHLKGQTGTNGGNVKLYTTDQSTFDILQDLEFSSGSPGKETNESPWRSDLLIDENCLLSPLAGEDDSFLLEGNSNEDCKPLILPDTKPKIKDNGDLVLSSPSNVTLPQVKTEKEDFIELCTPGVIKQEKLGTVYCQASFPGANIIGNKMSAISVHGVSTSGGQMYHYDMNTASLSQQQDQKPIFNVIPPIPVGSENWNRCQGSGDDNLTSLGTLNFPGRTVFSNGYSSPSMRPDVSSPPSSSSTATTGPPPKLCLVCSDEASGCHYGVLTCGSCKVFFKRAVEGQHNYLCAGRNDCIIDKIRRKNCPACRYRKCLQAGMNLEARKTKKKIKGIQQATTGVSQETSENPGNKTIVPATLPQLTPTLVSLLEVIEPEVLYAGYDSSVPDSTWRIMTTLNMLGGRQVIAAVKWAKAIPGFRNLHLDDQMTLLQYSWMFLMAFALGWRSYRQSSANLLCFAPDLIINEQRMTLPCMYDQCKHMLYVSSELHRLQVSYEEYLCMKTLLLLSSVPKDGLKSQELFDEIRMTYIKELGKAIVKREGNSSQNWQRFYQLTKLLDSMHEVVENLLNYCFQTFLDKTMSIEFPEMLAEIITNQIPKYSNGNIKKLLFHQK

For the compound `CC(N)[C@H](O)c1ccc(O)c(O)c1` (stereo partly drawn), the Potency entry in experiment [1], in experiment [3], in [5], in experiment [6] and in experiment [7] was “inactive” throughout. Besides, the Potency in experiment [2] is 13.5 µM (active). Besides, in experiment [4], the call was inactive.
Consider `C[C@]12Cc3cn4c(nc3C=C1CCC1C2CC[C@@]2(C)[C@H]1CC[C@@]2(O)C#N)nc1ccccc14` (stereo partly drawn), for which the Potency in experiment [1] is 23.1 µM (active). The Potency entry in experiment [2], in experiment [8], in experiment [3], in [5], in [6] and in experiment [7] was “inactive” throughout.
Turning to `COc1ccc2c(c1)C13CCCCC1C(C2)N(C)CC3` (stereo not drawn), the Potency entry in experiment [1], in experiment [2], in experiment [3], in [5] and in experiment [6] was “inactive” in each case.
Turning to `NNC(N)=O`, the Potency result in experiment [1], in experiment [2], in experiment [3], in experiment [5], in experiment [6] and in [7] was “inactive” throughout. In addition, the Potency result in experiment [9] and in [10] was “inactive” throughout. The result in [4], in [13] and in experiment [14] was inactive. Moreover, the results for the activation in experiment [11] and in experiment [12] were -1.54% and -1.3%, respectively.
Consider `C[C@H](Cc1ccc2c(c1)OC(C(=O)O)(C(=O)O)O2)NC[C@H](O)c1cccc(Cl)c1`, for which the Potency entry in experiment [1], in experiment [2], in experiment [8], in experiment [3], in experiment [5] and in experiment [6] was “inactive” each time. Also, the Potency result in experiment [7] is “inactive”.
In the case of `c1ccc2c(N3CCNCC3)cccc2c1`, the Potency result in experiment [1], in experiment [2], in experiment [3], in experiment [5] and in experiment [6] was “inactive” throughout. Besides, in experiment [4], the outcome was inactive.
Regarding `CCCN(CCC)[C@@H]1CCc2cccc(O)c2C1`, the Potency entry in experiment [1], in experiment [2], in experiment [8], in experiment [3], in experiment [5] and in experiment [6] was “inactive” each time. The Potency result in [7] is “inactive”. For the same compound, the outcome in experiment [15] was inactive.
Turning to `NCCc1c[nH]c2ccc(C(N)=O)cc12`, the Potency entry in experiment [1], in experiment [2], in experiment [3], in [5], in experiment [6] and in experiment [7] was “inactive” throughout. For the same compound, the compound was called inactive in experiment [4] and in experiment [15].
Regarding `COc1cc(CC(C)N)c(OC)cc1I` (stereo not drawn), the Potency result in experiment [1], in experiment [2], in [3] and in [5] was “inactive” throughout.
Regarding `Oc1ccc2c3c1O[C@H]1c4oc5ccccc5c4C[C@@]4(O)C(C2)N(CC2CC2)CCC314` (stereo partly drawn), the Potency result in experiment [1], in experiment [2] and in experiment [3] was “inactive” in each case. The result in experiment [4] was inactive.
Take `C/C(O)=C(\C#N)C(=O)Nc1cc(Br)ccc1Br`: the Potency entry in experiment [1], in experiment [2], in experiment [8], in [3], in [6] and in experiment [7] was “inactive” each time. Also, the compound was classed as inactive in experiment [4].
In the case of `COc1ccc2[nH]cc(CCN)c2c1`, the Potency entry in [1], in experiment [2], in experiment [8], in experiment [3], in experiment [5] and in experiment [6] was “inactive” each time. In addition, in experiment [7], the Potency entry was “inactive”.
With `CCCN(CCC)CCc1c[nH]c2ccc(C(N)=O)cc12`, the Potency entry in [1], in experiment [2], in experiment [8], in experiment [3], in experiment [5] and in experiment [7] was “inactive” each time.
With `NC(N)=Nc1ccc2[nH]c3c(c2c1)C[C@@]1(O)[C@H]2Cc4ccc(O)c5c4[C@@]1(CCN2CC1CC1)[C@H]3O5`, the Potency result in experiment [1], in experiment [2] and in experiment [3] was “inactive” in each case. Besides, in [4], the compound was called inactive. Also, the Potency in [5] is 79.4 µM (active).
Regarding `C=CCN1CC[C@]23c4c5ccc(O)c4O[C@H]2/C(=N/NC(=O)c2ccccc2)CC[C@@]3(O)[C@H]1C5`, the Potency entry in experiment [1], in experiment [2], in experiment [3], in [5], in experiment [6] and in experiment [7] was “inactive” throughout. In addition, in experiment [4], the call was inactive.
On to `CCCN1CC[C@@H]2c3cc(O)ccc3CC[C@@H]21`, for which the Potency entry in experiment [1], in [2], in [3], in experiment [5], in experiment [6] and in experiment [7] was “inactive” each time. Further, in experiment [4], the compound was classed as inactive.

For the origin of these results see PubChem BioAssay (NCATS).
